PubChem BioAssay AID1159580 (chemical genetic matrix, 2015)
About 2,000 (36%) of roughly 5,500 compounds were called active. Another 18% or so got no clear call; they are omitted. Rule as the data show it: active = normalized growth mostly below about 0.91 (no sharp cut-off); inconclusive = no clear call, values can overlap the other calls; inactive = mostly above about 0.92. Some of the results follow.

Assay: chemical genetic growth profiling, strain panel (AID 1159580);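 also: tested at 20 µM; growth read once vehicle control cultures reached saturation at 30 °C; 1 = growth at the plate median or of vehicle wells; lower values mean less growth of the strain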
Settings: growth OD
[1] = S. cerevisiae deletion strains, locus YDL101C, strain DUN1, stronger effect = lower value
[2] = S. cerevisiae deletion strains, locus YHR030C, strain SLT2, stronger effect = lower value
[3] = S. cerevisiae deletion strains, locus YJL095W, strain BCK1, stronger effect = lower value
[4] = S. cerevisiae deletion strains, locus YOR061W, strain CKA2, stronger effect = lower value

Measured: normalized growth

O=C(Nc1ccc(F)cc1F)c1cc(Cl)ccc1O
inactive: S. cerevisiae deletion strains, locus YAR019C, strain CDC15, stronger effect = lower value 0.935 | S. cerevisiae deletion strains, locus YBL105C, strain PKC1, stronger effect = lower value 0.933 | S. cerevisiae deletion strains, locus YBR135W, strain CKS1, stronger effect = lower value 0.943 | S. cerevisiae deletion strains, locus YBR136W, strain MEC1, stronger effect = lower value 0.94 | S. cerevisiae deletion strains, locus YBR160W, strain CDC28, stronger effect = lower value 0.945 | S. cerevisiae deletion strains, locus YDL017W, strain CDC7, stronger effect = lower value 0.935 | S. cerevisiae deletion strains, locus YDL028C, strain MPS1, stronger effect = lower value 0.937 | [1] 0.979 | S. cerevisiae deletion strains, locus YDL108W, strain KIN28, stronger effect = lower value 0.936 | S. cerevisiae deletion strains, locus YDL132W, strain cdc53, stronger effect = lower value 0.97 | S. cerevisiae deletion strains, locus YDL214C, strain PRR2, stronger effect = lower value 0.876 | S. cerevisiae deletion strains, locus YDR052C, strain DBF4, stronger effect = lower value 0.926 | S. cerevisiae deletion strains, locus YDR054C, strain cdc34, stronger effect = lower value 0.928 | S. cerevisiae deletion strains, locus YDR226W, strain ADK1, stronger effect = lower value 0.931 | S. cerevisiae deletion strains, locus YDR477W, strain SNF1, stronger effect = lower value 0.947 | S. cerevisiae deletion strains, locus YER123W, strain YCK3, stronger effect = lower value 0.864 | S. cerevisiae deletion strains, locus YER133W, strain GLC7, stronger effect = lower value 0.9 | S. cerevisiae deletion strains, locus YFL009W, strain cdc4, stronger effect = lower value 0.923 | S. cerevisiae deletion strains, locus YFL029C, strain CAK1, stronger effect = lower value 0.941 | S. cerevisiae deletion strains, locus YFR003C, strain YPI1, stronger effect = lower value 0.929 | S. cerevisiae deletion strains, locus YFR019W, strain FAB1, stronger effect = lower value 0.933 | S. cerevisiae deletion strains, locus YFR028C, strain CDC14, stronger effect = lower value 0.925 | S. cerevisiae deletion strains, locus YGR040W, strain KSS1, stronger effect = lower value 0.952 | S. cerevisiae deletion strains, locus YGR052W, strain FMP48, stronger effect = lower value 1 | S. cerevisiae deletion strains, locus YGR092W, strain DBF2, stronger effect = lower value 0.683 | [2] 0.927 | S. cerevisiae deletion strains, locus YHR079C, strain IRE1, stronger effect = lower value 0.845 | S. cerevisiae deletion strains, locus YHR082C, strain KSP1, stronger effect = lower value 0.989 | S. cerevisiae deletion strains, locus YHR205W, strain SCH9, stronger effect = lower value 0.694 | S. cerevisiae deletion strains, locus YIL147C, strain SLN1, stronger effect = lower value 0.938 | [3] 0.877 | S. cerevisiae deletion strains, locus YJL128C, strain PBS2, stronger effect = lower value 0.918 | S. cerevisiae deletion strains, locus YJL157C, strain FAR1, stronger effect = lower value 0.827 | S. cerevisiae deletion strains, locus YJR016C, strain ILV3, stronger effect = lower value 0.939 | S. cerevisiae deletion strains, locus YJR066W, strain TOR1 (second series), stronger effect = lower value 0.952 | S. cerevisiae deletion strains, locus YJR066W, strain TOR1, stronger effect = lower value 1.03 | S. cerevisiae deletion strains, locus YKL048C, strain ELM1, stronger effect = lower value 0.935 | S. cerevisiae deletion strains, locus YKL067W, strain YNK1, stronger effect = lower value 0.884 | S. cerevisiae deletion strains, locus YKL101W, strain HSL1, stronger effect = lower value 0.961 | S. cerevisiae deletion strains, locus YKL193C, strain SDS22, stronger effect = lower value 0.941 | S. cerevisiae deletion strains, locus YKL203C, strain TOR2, stronger effect = lower value 1.03 | S. cerevisiae deletion strains, locus YLR113W, strain HOG1, stronger effect = lower value 0.98 | S. cerevisiae deletion strains, locus YLR133W, strain CKI1, stronger effect = lower value 0.889 | S. cerevisiae deletion strains, locus YLR403W, strain SFP1, stronger effect = lower value 0.708 | S. cerevisiae deletion strains, locus YML070W, strain DAK1, stronger effect = lower value 0.936 | S. cerevisiae deletion strains, locus YMR001C, strain CDC5, stronger effect = lower value 0.94 | S. cerevisiae deletion strains, locus YMR205C, strain PFK2 (second series), stronger effect = lower value 0.901 | S. cerevisiae deletion strains, locus YMR277W, strain FCP1, stronger effect = lower value 0.952 | S. cerevisiae deletion strains, locus YNL006W, strain LST8, stronger effect = lower value 0.938 | S. cerevisiae deletion strains, locus YNL020C, strain ARK1, stronger effect = lower value 0.84 | S. cerevisiae deletion strains, locus YNL161W, strain CBK1, stronger effect = lower value 0.934 | S. cerevisiae deletion strains, locus YNL183C, strain NPR1, stronger effect = lower value 1.02 | S. cerevisiae deletion strains, locus YNL207W, strain RIO2, stronger effect = lower value 0.944 | S. cerevisiae deletion strains, locus YNL222W, strain SSU72, stronger effect = lower value 0.939 | S. cerevisiae deletion strains, locus YNL307C, strain MCK1 (second series), stronger effect = lower value 0.857 | S. cerevisiae deletion strains, locus YOL078W, strain AVO1, stronger effect = lower value 0.939 | S. cerevisiae deletion strains, locus YOL136C, strain PFK27, stronger effect = lower value 0.909 | [4] 0.89 | S. cerevisiae deletion strains, locus YOR119C, strain RIO1, stronger effect = lower value 1.01 | S. cerevisiae deletion strains, locus YOR231W, strain MKK1, stronger effect = lower value 0.996 | S. cerevisiae deletion strains, locus YOR329C, strain SCD5, stronger effect = lower value 0.939 | S. cerevisiae deletion strains, locus YPL031C, strain PHO85, stronger effect = lower value 0.928 | S. cerevisiae deletion strains, locus YPL153C, strain RAD53, stronger effect = lower value 0.922 | S. cerevisiae deletion strains, locus YPL204W, strain HRR25, stronger effect = lower value 0.915 | S. cerevisiae deletion strains, locus YPL209C, strain IPL1, stronger effect = lower value 0.937 | S. cerevisiae deletion strains, locus YPL256C, strain CLN2, stronger effect = lower value 0.927 | S. cerevisiae deletion strains, locus YPR025C, strain CCL1, stronger effect = lower value 0.945 | S. cerevisiae deletion strains, locus YPR106W, strain ISR1, stronger effect = lower value 0.94 | S. cerevisiae deletion strains, locus YPR111W, strain DBF20, stronger effect = lower value 0.947 | S. cerevisiae deletion strains, strain NNK1, stronger effect = lower value 0.965 | S. cerevisiae deletion strains, strain TSCII, stronger effect = lower value 0.934

COP(=O)(NC(C)=O)SC (configuration not stated)
inactive: S. cerevisiae deletion strains, locus YAL013W, strain DEP1, stronger effect = lower value 1.01 | S. cerevisiae deletion strains, locus YBR021W, strain FUR4, stronger effect = lower value 1 | S. cerevisiae deletion strains, locus YBR229C, strain ROT2, stronger effect = lower value 1.01 | S. cerevisiae deletion strains, locus YCL029C, strain bik1, stronger effect = lower value 1 | S. cerevisiae deletion strains, locus YDL035C, strain GPR1, stronger effect = lower value 1.01 | S. cerevisiae deletion strains, locus YDL074C, strain BRE1, stronger effect = lower value 1.04 | [1] 1.01 | S. cerevisiae deletion strains, locus YDL134C, strain PPH21, stronger effect = lower value 1.01 | S. cerevisiae deletion strains, locus YDL185W, strain tfp1, stronger effect = lower value 1 | S. cerevisiae deletion strains, locus YDL192W, strain arf1, stronger effect = lower value 0.996 | S. cerevisiae deletion strains, locus YDR101C, strain arx1, stronger effect = lower value 1 | S. cerevisiae deletion strains, locus YDR150W, strain NUM1, stronger effect = lower value 0.997 | S. cerevisiae deletion strains, locus YDR162C, strain NBP2, stronger effect = lower value 1.04 | S. cerevisiae deletion strains, locus YDR318W, strain mcm21, stronger effect = lower value 0.996 | S. cerevisiae deletion strains, locus YDR388W, stronger effect = lower value 0.983 | S. cerevisiae deletion strains, locus YDR502C, strain sam2, stronger effect = lower value 0.996 | S. cerevisiae deletion strains, locus YEL061C, strain CIN8, stronger effect = lower value 1 | S. cerevisiae deletion strains, locus YER110C, stronger effect = lower value 0.994 | S. cerevisiae deletion strains, locus YER155C, strain BEM2, stronger effect = lower value 1.01 | S. cerevisiae deletion strains, locus YER167W, strain BCK2, stronger effect = lower value 0.989 | S. cerevisiae deletion strains, locus YGL078C, strain dbp3, stronger effect = lower value 0.994 | S. cerevisiae deletion strains, locus YGL086W, strain mad1, stronger effect = lower value 0.994 | S. cerevisiae deletion strains, locus YGL248W, strain PDE1, stronger effect = lower value 1 | S. cerevisiae deletion strains, locus YGR078C, strain PAC10, stronger effect = lower value 1.04 | S. cerevisiae deletion strains, locus YGR135W, strain pre9, stronger effect = lower value 1 | S. cerevisiae deletion strains, locus YGR229C, strain SMI1, stronger effect = lower value 1.04 | S. cerevisiae deletion strains, locus YGR252W, strain gcn5, stronger effect = lower value 0.976 | [2] 1.01 | S. cerevisiae deletion strains, locus YHR079C, strain IRE1 (second series), stronger effect = lower value 0.998 | S. cerevisiae deletion strains, locus YHR094C, strain hxt1, stronger effect = lower value 0.991 | S. cerevisiae deletion strains, locus YHR129C, strain ARP1, stronger effect = lower value 1.01 | S. cerevisiae deletion strains, locus YHR200W, strain rpn10, stronger effect = lower value 1 | S. cerevisiae deletion strains, locus YIL066C, strain RNR3, stronger effect = lower value 1.04 | S. cerevisiae deletion strains, locus YIL073C, strain SPO22, stronger effect = lower value 1.03 | S. cerevisiae deletion strains, locus YIL125W, strain kgd1, stronger effect = lower value 0.997 | S. cerevisiae deletion strains, locus YIR030C, strain dcg1, stronger effect = lower value 1 | [3] 1.01 | S. cerevisiae deletion strains, locus YJL134W, strain LCB3, stronger effect = lower value 1 | S. cerevisiae deletion strains, locus YJL168C, strain set2, stronger effect = lower value 0.989 | S. cerevisiae deletion strains, locus YJL187C, strain SWE1 (second series), stronger effect = lower value 1.01 | S. cerevisiae deletion strains, locus YJR043C, strain POL32, stronger effect = lower value 1.02 | S. cerevisiae deletion strains, locus YJR075W, strain HOC1, stronger effect = lower value 1.03 | S. cerevisiae deletion strains, locus YKL009W, strain mrt4, stronger effect = lower value 1.01 | S. cerevisiae deletion strains, locus YKL068W, stronger effect = lower value 1.01 | S. cerevisiae deletion strains, locus YKL085W, strain MDH1 (second series), stronger effect = lower value 0.997 | S. cerevisiae deletion strains, locus YKL085W, strain MDH1, stronger effect = lower value 0.997 | S. cerevisiae deletion strains, locus YKL190W, strain CNB1, stronger effect = lower value 1.03 | S. cerevisiae deletion strains, locus YKR001C, strain vps1, stronger effect = lower value 0.996 | S. cerevisiae deletion strains, locus YLR039C, strain RIC1, stronger effect = lower value 1.05 | S. cerevisiae deletion strains, locus YLR058C, strain SHM2, stronger effect = lower value 1.01 | S. cerevisiae deletion strains, locus YLR102C, strain apc9, stronger effect = lower value 0.994 | S. cerevisiae deletion strains, locus YLR262C, strain YPT6, stronger effect = lower value 1.02 | S. cerevisiae deletion strains, locus YLR268W, strain sec22, stronger effect = lower value 0.999 | S. cerevisiae deletion strains, locus YLR330W, strain CHS5, stronger effect = lower value 1.01 | S. cerevisiae deletion strains, locus YLR342W, strain FKS1 (second series), stronger effect = lower value 1.01 | S. cerevisiae deletion strains, locus YLR371W, strain rom2, stronger effect = lower value 1 | S. cerevisiae deletion strains, locus YLR418C, strain cdc73, stronger effect = lower value 0.998 | S. cerevisiae deletion strains, locus YML016C, strain PPZ1, stronger effect = lower value 1.01 | S. cerevisiae deletion strains, locus YML032C, strain rad52, stronger effect = lower value 0.999 | S. cerevisiae deletion strains, locus YML124C, strain tub3, stronger effect = lower value 0.997 | S. cerevisiae deletion strains, locus YMR078C, strain ctf18, stronger effect = lower value 0.995 | S. cerevisiae deletion strains, locus YMR223W, strain ubp8, stronger effect = lower value 1 | S. cerevisiae deletion strains, locus YMR263W, strain SAP30, stronger effect = lower value 1.04 | S. cerevisiae deletion strains, locus YMR307W, strain GAS1, stronger effect = lower value 1.05 | S. cerevisiae deletion strains, locus YNL067W, strain RPL9B, stronger effect = lower value 1.03 | S. cerevisiae deletion strains, locus YNL128W, strain TEP1, stronger effect = lower value 1.01 | S. cerevisiae deletion strains, locus YNL153C, strain GIM3, stronger effect = lower value 1.02 | S. cerevisiae deletion strains, locus YNL233W, strain BNI4, stronger effect = lower value 1.01 | S. cerevisiae deletion strains, locus YNL250W, strain rad50, stronger effect = lower value 0.986 | S. cerevisiae deletion strains, locus YNL271C, strain bni1, stronger effect = lower value 0.993 | S. cerevisiae deletion strains, locus YNL298W, strain CLA4, stronger effect = lower value 0.995 | S. cerevisiae deletion strains, locus YNL307C, strain MCK1, stronger effect = lower value 0.995 | S. cerevisiae deletion strains, locus YNL322C, strain KRE1, stronger effect = lower value 1.01 | S. cerevisiae deletion strains, locus YNR052C, strain pop2, stronger effect = lower value 0.998 | S. cerevisiae deletion strains, locus YOL006C, strain TOP1, stronger effect = lower value 1.05 | S. cerevisiae deletion strains, locus YOL012C, strain htz1 0.88 | S. cerevisiae deletion strains, locus YOL147C, strain pex11, stronger effect = lower value 0.988 | [4] 1.01 | S. cerevisiae deletion strains, locus YOR069W, strain VPS5, stronger effect = lower value 1.01 | S. cerevisiae deletion strains, locus YOR136W, strain idh2, stronger effect = lower value 1 | S. cerevisiae deletion strains, locus YOR144C, strain elg1, stronger effect = lower value 0.995 | S. cerevisiae deletion strains, locus YOR184W, strain ser1, stronger effect = lower value 1.01 | S. cerevisiae deletion strains, locus YOR316C, strain cot1, stronger effect = lower value 0.999 | S. cerevisiae deletion strains, locus YPL055C, strain LGE1, stronger effect = lower value 1.09 | S. cerevisiae deletion strains, locus YPL241C, strain CIN2, stronger effect = lower value 1.01 | S. cerevisiae deletion strains, locus YPR119W, strain clb2, stronger effect = lower value 0.993 | S. cerevisiae deletion strains, locus YPR141C, strain kar3, stronger effect = lower value 0.994 | S. cerevisiae deletion strains, locus YPR163C, strain tif3, stronger effect = lower value 0.998 | S. cerevisiae deletion strains, locus YPR167C, strain met16, stronger effect = lower value 0.997 | S. cerevisiae deletion strains, strain wtn01, stronger effect = lower value 0.993 | S. cerevisiae strains, strain wild type, stronger effect = lower value 1.01
